HT1080-NT tox = kills 2HG-producing HT-1080-NT fibrosarcoma cells. AID 686970. HT-1080-NT fibrosarcoma viability, CellTiter-Glo ATP luminescence, 48 h. 360,000 compounds, 1.6% hits. Potency, µM (highest dose often 46.1 µM), most hits filed as cytotoxic;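 note: NT is the 2HG producing partner of a matched IDH1 knockdown line; nearly all actives have a fitted effect of over 55% in size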
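Viability of the 2HG-overproducing fibrosarcoma line after 48 hours of compound exposure at 37 degrees C was determined by luminescence with CellTiter-Glo, and concentration-effect curves were then fitted and categorized.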
DT40 TDP1 no CPT = qHTS for Inhibitors of human tyrosyl-DNA phosphodiesterase 1 (TDP1): qHTS in cells in absence of CPT; Potency, µM (titrated, usually from 46.2 µM), hits mostly inhibitors; 420,000 compounds, 15% hits; AID 686978, 2013; DT40 Tdp1-/- hTDP1 cells, no CPT, ATP luminescence, 48 h; note: nearly all actives have a fitted effect of over 55% in size
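Readout: luminescence from CellTiter-Glo after 30 min in the dark at RT. Cells: DT40 Tdp1-/- with stable hTDP1, 400/well. Exposure: compounds alone, ≥48 hr, 37 °C.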
HT1080 IDH1KD tx = HT-1080 IDH1 knockdown cell toxicity (counter line). HT-1080 IDH1 knockdown viability, ATP luminescence, 48 h. Potency, µM (top dose mostly 46.1 µM), usual class: cytotoxic. 360,000 compounds, 2% hits. AID 686971
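HT-1080-IDH1KD cells (IDH1 knocked down), 750/well in RPMI with 5% FBS, treated with compound 48 h at 37 degrees C. Viability by CellTiter-Glo luminescence, normalised to DMSO and no-cell wells; concentration-response curves classed.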
TDP1 cell CPT = DT40-hTDP1 cell growth loss with CPT | chicken DT40 Tdp1-/-;hTDP1 cells + 20 nM CPT, ATP luminescence, 48 h | Potency, µM (doses to about 46.2 µM), hits mostly inhibitors | 420,000 compounds, 12% hits | AID 686979; note: nearly all actives have a fitted effect of over 55% in size
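Chicken DT40 Tdp1-/- cells complemented with human TDP1, 400 cells/well, exposed to compounds plus 20 nM camptothecin for at least 48 h at 37 C; viability read as ATP content by CellTiter-Glo luminescence.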
IL1B secr inh = inflammasome signaling inhibition, IL-1 beta readout; THP-1 LPS/ATP IL-1B secretion, AlphaLISA, 16 h; hits give low values; activity change, % at 57.5 µM; 360,000 compounds, 4.7% hits; AID 743279; in the data active = activity change below about -50%; inconclusive = mostly about -30% to -49%
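Secreted IL-1B measured by AlphaLISA bead assay after 16 h compound exposure of THP-1 cells; compounds (final up to 57.5 uM) added 1 h before LPS (250 ng/mL) and ATP (1.25 mM) stimulation; lower signal means less secretion.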
A number is an active result; 0 = inactive; ? = inconclusive; - = no result given; ! = not active in a repeat; [ ] = another dose, or the depositor's remark. Rows were chosen to be rich in hits. Some 19% of all compounds tested hit in one or more screens of this group. Unless noted, calls come from the whole dose curve; as a rule, active = well fitted curve in the direction sought with a large enough effect; inconclusive = small, poorly fitted or top-dose-only effect, or another doubt; inactive = no such curve, though single readings can be large; an effect the other way counts as inactive or inconclusive.

SMILES	HT1080-NT tox	DT40 TDP1 no CPT	HT1080 IDH1KD tx	TDP1 cell CPT	IL1B secr inh
CCCSc1ccc([C@H]2N[C@@](CC(C)C)(C(=O)OC)[C@H]3C(=O)N(C)C(=O)[C@@H]23)cc1	0	?	0	?	0
COc1ccc(N(C(=O)c2ccncc2)S(=O)(=O)c2ccccc2)cc1	0	0	0	0	0
CCOc1ccc(N2CC(c3nc4ccccc4n3CCCOc3ccccc3OC)CC2=O)cc1 (centres undefined)	-	8.2µM	-	?	-
CCC1=NN2C(=N)/C(=C\c3cccn3-c3c(C)cccc3C)C(=O)N=C2S1	0	3.7µM	0	?	0
COc1cc(C(=O)NCC2CCCO2)ccc1OCc1ccc(Cl)cc1Cl (centres undefined)	0	?	0	?	-86.0
COc1ccc(C(=O)NC2CCCCCCC2)cc1OC	0	0	0	0	0
CCCCN(CC)CCNC(=O)c1cc2c(=O)n(CC)c3ccccc3c2s1	0	21µM	0	16µM	?
CC1CCCC(C)N1c1ccc(S(=O)(=O)N2CCOCC2)cc1Cl (centres undefined)	0	?	0	?	0
c1ccc(-c2onc(-c3ccco3)c2-c2ccc3c(c2)OCO3)cc1	0	11µM!	0	10µM!	0
Cc1ccccc1OC(=O)n1c(=S)oc2cc(Cl)ccc21	0	?	0	?	0
Clc1ccc(Cn2ncc3c(N4CCN(c5ccccc5)CC4)ncnc32)cc1	?	23µM	0	23µM	0
CC(NC(=S)Nc1cccc(C(F)(F)F)c1)C(C)(C)C (centres undefined)	?	16.4µM	?	?	-80.9
O=C(CCCN1C(=O)/C(=C\c2ccccc2)SC1=S)Nc1cccc(C(=O)O)c1	0	0	0	0	0
COCc1ccc(CN2CCOc3c(O)cc(-c4cc(C)c5ccc(F)cc5n4)cc3C2)o1	-	?	-	0[9.04 µM]	-
OCC1(Cc2ccccc2Cl)CCN(C/C=C/c2ccccc2)CC1	0	18µM	0	?	0
O=C(Nc1ccccc1N1CCCC1)c1ccc([N+](=O)[O-])o1	?	?	?	23.1µM	-93.0
CCOC(=O)c1c(C)oc2c1cc(O)c1ccccc12	0	0	0	0	0
C#CCN(C[C@H]1[C@H](OC(=O)NCCCCCC)[C@H](OC(=O)NCCCCCC)C[C@@H](C(=O)OC)[C@H]1C(=O)OC)S(=O)(=O)c1ccc(C)cc1	0	5.8µM	0	4.1µM	0
Fc1ccc(Br)cc1C1C=C(c2ccc(Br)cc2)Nc2nnnn21 (centres undefined)	-	23µM	-	?	-
COC(=O)c1ccc(NC(=O)c2ccc3c(c2)OCO3)cc1	0	0	0	0	0
COc1ccc(C)c(-n2c(=O)n(Cc3ccccc3)c(=O)c3[nH]cnc32)c1	0	0	0	0	0
CCN1/C(=C/C=C/C=C/C=C/c2sc3ccccc3[n+]2CC)Sc2ccccc21	0	0.23µM	0	0.52µM	?
Cc1cccc(C)c1NC(=O)c1c(-c2ccccc2)noc1C	0	0	0	0	0
O=C(Cn1cnc2c(nnn2Cc2ccc(F)cc2)c1=O)N1CCCCC1	0	0	0	0	0
CC1(C)CCC/C(=C\c2ccccc2)C1=O	0	0	0	0	0
SMILES	HT1080-NT tox	DT40 TDP1 no CPT	HT1080 IDH1KD tx	TDP1 cell CPT	IL1B secr inh
CCCOc1ccc(C2C(=O)N(C3CCC(C)CC3)CC(=O)N2CCC2=CCCCC2)cc1OC (centres undefined)	-	0	-	?	-
CC1CCN2c3ccccc3CC3(C(=O)OC(C)(C)OC3=O)C2C1 (centres undefined)	-	10µM	-	?	-
N#Cc1ccc(S(=O)(=O)N2CCN(CC(=O)NCC3(N4CCOCC4)CCCCC3)CC2)cc1	0	0	0	0	0
CN(C)c1ccc(/C=N/N=C(N)N)cc1[N+](=O)[O-]	0	13µM	0	?	?
C[C@H](CO)N1C[C@H](C)[C@@H](CN(C)Cc2ccc3c(c2)OCO3)Oc2ccc(NS(C)(=O)=O)cc2C1=O	0	0	0	0	0
COc1ccc(/C=C(/NC(=O)c2ccc(Br)o2)C(=O)Nc2cccc(C(=O)O)c2)cc1	0	0	0	0	0
COc1ccc(Cc2c(C3CCCCC3)nc3cc(C)c(Br)c(C)n23)c(C)c1	0	?	0	0	0
CC(C)(C)NC(=O)c1cc([N+](=O)[O-])ccc1N1CCCCC1	0	?	0	0	0
CCOC(=O)[C@@H]1[C@H]2COc3ccccc3[C@@H]2N2C(=O)N(c3ccc(C)cc3)C(=O)[C@@]12C	0	0	0	0	0
ClN=C1C=CC=CC1=NCl	0	?	0	16.4µM	0
Cc1cccc(N2C(=O)CC(Sc3nnc(C)s3)C2=O)c1 (centres undefined)	0	6.51µM	0	5.17µM	0
COC(=O)c1ccc(Oc2c(C)oc3c(CN4CCN(C)CC4)c(O)ccc3c2=O)cc1	0	0	0	?	0
CCOc1cc(Cl)c(S(=O)(=O)n2ccnc2)cc1Cl	-	0	-	0	-
CCOC(CNC(=O)c1cc2c(=O)n(CC)c3ccccc3c2s1)OCC	0	?	0	?	?
CC1=C(C(=O)Nc2ccccc2C(F)(F)F)C(c2ccc(C)s2)NC(=S)N1 (centres undefined)	0	?	0	0	0
CC(C)C1C(=O)N(Cc2cn(CC3CCCCC3)nn2)CCS(=O)(=O)N1Cc1ccc(-c2ccc(F)nc2)cc1 (centres undefined)	?	13µM	?	?	?
CCn1c(-c2ccccc2F)nc2cc(C(=O)NCC3CCOCC3)cc(NC(C)=O)c21	-	0	-	0[9.04 µM]	-
OC(c1cccnc1)c1nc(-c2cccc(F)c2)cs1 (centres undefined)	0	?	0	?	0
COc1ccc(NC(=O)c2noc3c2CCCC3)cc1Cl	-	0	-	0	-
COc1ccccc1N(CC(=O)N/N=C/c1c(O)ccc2ccccc12)S(C)(=O)=O	?	5.8µM	?	5.17µM	0
CCOC(=O)c1c(NC(=O)C(C)S(=O)(=O)c2cn(CC)c3ccccc23)sc2c1CCCC2 (centres undefined)	0	6.5µM	0	?	0
CCOc1ccc(Nc2cc(=O)oc3ccccc23)cc1	0	18.4µM	0	10.3µM	0
Cc1ccc(OCC(=O)NCC2(N3CCOCC3)CCCCC2)cc1C	-	16µM	-	21µM	-
Fc1ccc2c(c1)-c1c(cnc3cc(-c4ccc(Cl)cc4)nn13)CO2	-	0	-	0	-
C1CN(c2nc(N3CCOCC3)nc(N3CCOCC3)n2)CCO1	0	0	0	0	0
SMILES	HT1080-NT tox	DT40 TDP1 no CPT	HT1080 IDH1KD tx	TDP1 cell CPT	IL1B secr inh
Cc1cc2[nH]c(=O)c(=O)[nH]c2cc1S(=O)(=O)Nc1cccc(Cl)c1	0	0	0	0	0
CC(C)(C)OC(=O)N1CCC(c2c(C(=O)Nc3ccc4c(c3)OCCO4)cnn2-c2ccc(F)cc2F)CC1	-	0	-	21µM	-
COc1ccccc1CNS(=O)(=O)c1ccc2c(c1)CC(C)N2C(C)=O (centres undefined)	-	18µM	-	?	-
Cn1nc(C(=O)OCC(=O)NCc2ccc(Cl)cc2Cl)c2ccccc2c1=O	0	0	0	0	0
CCOc1ccc(S(=O)(=O)Nc2nc3ccccc3nc2Nc2ccc(OC)cc2)cc1	-	0	-	0	-
Cc1ccc(S(=O)(=O)Nc2ccc(NC(=O)Nc3cccc(C(F)(F)F)c3)cc2)cc1	?	?	?	18.4µM	-97.1
COc1cccc(N2CCN(C(=O)c3cnc4c(-c5ccccc5)c(C)nn4c3C)CC2)c1	-	?	-	15µM	-

Screening results deposited in PubChem BioAssay by National Center for Advancing Translational Sciences (NCATS).
